The record followed here is PubChem BioAssay AID1345085 (National Center for Advancing Translational Sciences (NCATS), 2018).

Each structure is given as a SMILES string. Results filed as inconclusive are left out. Calls of active or inactive are those of the source. Calls come from the whole dose curve; as a rule, active = well fitted cell-killing curve with a large enough effect; inconclusive = small, poorly fitted or top-dose-only effect, or effect the other way; inactive = no such curve, though single readings can be large or run the other way. *1 amine or outer side, *2 acyl side, *3 side chain or, on linkers, in order; H or OH if unused. Where a SMILES comes first, the peptide text is derived from it. Bridges are numbered along the chain shown (N, C = ends). Roman numbers before positions name the chains, in order. [ ]: non-standard residue; d: D form. Actinocin(9to1) = Cc1c2oc3c(C)ccc(C(=O)[*:1])c3nc-2c(C(=O)[*:2])c(N)c1=O; NMeV = CN[C@H](C(=O)O)C(C)C; Sar = CNCC(=O)O

This assay deals with HeLa. Nature of the assay: Confirmatory qHTS for gynecologic anti-cancer compounds from libraries of approved drugs and bioactive compounds. Note: nearly all actives have a fitted effect of over 55% in size. To be noted: gynecologic cancer cell panel viability, ATPlite luminescence, 48 h; series mostly up to 57.6 µM. The method in brief:
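IC50 values derive from an ATPlite ATP-content luminescence assay following 48 h treatment at 37 C. Each compound ran as an 11-concentration, threefold series (57.5 uM to 0.977 nM); HEK 293T served as control line for selectivity index.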
(In qHTS, concentration-response curves come from the screen itself.)
Potency is the fitted concentration of half-maximal effect.

As for `CCc1nc(C(N)=O)c(Nc2ccc(N3CCC(N4CCN(C)CC4)CC3)c(OC)c2)nc1NC1CCOCC1`, the Potency was 3000 nM (active). Take `COc1ccc(-c2nc3ccc(C4=NNC(=O)CC4C)cc3[nH]2)cc1` (configuration not stated): the Potency was 19300 nM (active). Then `CCN(CC)CCCC(C)Nc1ccnc2cc(Cl)ccc12` (configuration not stated), with “inactive”. As for `C[C@@]1(C(=O)Nc2ccc(F)nc2)CCCN1c1nc(Nc2cc(C3CC3)[nH]n2)c2cccn2n1`, the figure is 968 nM (active); as for `CN1C(=O)C(Cc2c[nH]c3ccccc23)NC1=S` (configuration not stated), “inactive”.

With `O=C1c2c(O)ccc(O)c2C(=O)c2c(NCCNCCO)ccc(NCCNCCO)c21`, the Potency was 2430 nM (active). Then `COc1cc(N2CCC(N)CC2)ccc1Nc1ncc(Cl)c(-c2c[nH]c3ccccc23)n1`, with 544 nM (active); and `Cn1cnc2c(F)c(Nc3ccc(Br)cc3Cl)c(C(=O)NOCCO)cc21`, with “inactive”. With `O=C(Nc1cn[nH]c1-c1nc2ccc(CN3CCOCC3)cc2[nH]1)NC1CC1`, the Potency is 43.2 nM (active). As for `COc1cc2c(Nc3ccc(NC(=O)c4ccccc4)cc3)ncnc2cc1OCCCN1CCOCC1`, the figure is 21700 nM (active); as for `CS(=O)(=O)c1ccc(C(=O)Nc2ccc(Cl)c(-c3ccccn3)c2)c(Cl)c1`, “inactive”. Then `CN(c1nccc(=O)[nH]1)C1CCN(c2nc3ccccc3n2Cc2ccc(F)cc2)CC1`, with “inactive”; and `CNC(=O)c1nn(C)c2c1C(C)(C)Cc1cnc(Nc3ccc(N4CCN(C)CC4)cc3)nc1-2`, with 1530 nM (active); and `CCS(=O)(=O)N1CCN(c2ccc(Nc3ncc(C(N)=O)c(NC4CC4)n3)cc2)CC1`, with 4850 nM (active). Then `CN(Cc1cnc2nc(N)nc(N)c2n1)c1ccc(C(=O)N[C@@H](CCC(=O)O)C(=O)O)cc1`, with “inactive”; and `CCN1CCN(Cc2ccc(-c3cc4c(NC(C)c5ccccc5)ncnc4[nH]3)cc2)CC1` (configuration not stated), with 30600 nM (active). For the compound `COc1cc2c(NC3CCN(C(C)C)CC3)nc(C3CCCCC3)nc2cc1OCCCN1CCCC1`, the Potency is 15300 nM (active).

Consider `Cc1cc(SCc2sc(-c3ccc(C(F)(F)F)cc3)nc2C)ccc1OCC(=O)O`, for which the Potency result is “inactive”. As for `CC[C@H](CC#N)OC(=O)N[C@@H](C)c1cccc(NC(=O)Nc2ccc(-c3cnco3)c(OC)c2)c1`, the figure is 8630 nM (active). Consider `CCN1CCN(Cc2ccc(Nc3ncc(F)c(-c4cc(F)c5nc(C)n(C(C)C)c5c4)n3)nc2)CC1`, for which the Potency was 17200 nM (active).

With `CNCc1ccc(-c2[nH]c3cc(F)cc4c3c2CCNC4=O)cc1`, the Potency entry was “inactive”. Then `Cn1cc(-c2[nH]c3cc(NC(=O)[C@H](N)C4CCCCC4)cc4c3c2C=NNC4=O)cn1`, with 1720 nM (active). Then `CNc1nc(Nc2ccc(C(=O)N3CCOCC3)cc2OC)ncc1Cl`, with 6850 nM (active); and `CC(C)Oc1ccc(C(=O)NC(CNC(=O)CN(C)C)Cc2ccc(-c3cn4cccc(C(C)O)c4n3)cc2)cc1Cl` (configuration not stated), with 153 nM (active); and `Cc1cc(Nc2cc(N3CCN(C)CC3)nc(Sc3ccc(NC(=O)C4CC4)cc3)n2)n[nH]1`, with 1090 nM (active).

On to `CCCCN(CCCC)CC(O)c1cc(Cl)cc2c1-c1ccc(Cl)cc1/C2=C/c1ccc(Cl)cc1` (configuration not stated), for which the Potency entry is “inactive”.

Turning to `Nc1ccc(-c2ccc3ncc4ccc(=O)n(-c5cccc(C(F)(F)F)c5)c4c3c2)cn1`, the Potency was 385 nM (active). As for `CCN[C@H]1C[C@H](C)S(=O)(=O)c2sc(S(N)(=O)=O)cc21`, the entry is “inactive”; as for `CC(=O)c1cnc2ccc(-c3cc(Cl)c(O)c(Cl)c3)nc2c1NC1CCC(CN(C)C)CC1` (configuration not stated), 99.3 nM (active). Then `O=C(Nc1cccnc1)N1CCC(Cc2cccc(Oc3ccc(C(F)(F)F)cn3)c2)CC1`, with 3850 nM (active); and `O=C(CCCCCCNC(=O)c1cnc(N(c2ccccc2)c2ccccc2)nc1)NO`, with 7690 nM (active). As for `CN(C)C1CCN(C(=O)c2ccc(NC(=O)Nc3nc(N4CCOCC4)nc(N4CCOCC4)n3)cc2)CC1`, the figure is 769 nM (active). Take `CN1CCN(c2ccc(OC(F)(F)F)c(Nc3ncc4c(n3)-c3c(c(C(N)=O)nn3CCO)CC4)c2)CC1`: the Potency was 61.1 nM (active). In the case of `COc1cc2c(cc1-c1c(C)noc1C)ncc1[nH]c(=O)n(C(C)c3ccccn3)c12` (configuration not stated), the Potency is 544 nM (active). Turning to `COc1ccc(CCC(=O)c2c(O)cc(O[C@@H]3O[C@H](CO)[C@@H](O)[C@H](O)[C@H]3O[C@@H]3O[C@@H](C)[C@H](O)[C@@H](O)[C@H]3O)cc2O)cc1O`, the Potency result was “inactive”. As for `CCCS(=O)c1ccc2nc(NC(=O)OC)[nH]c2c1` (configuration not stated), the figure is 24300 nM (active); as for `Cc1c2oc3c(C)ccc(C(=O)N[C@@H]4C(=O)N[C@H](C(C)C)C(=O)N5CCC[C@H]5C(=O)N(C)CC(=O)N(C)[C@@H](C(C)C)C(=O)O[C@@H]4C)c3nc-2c(C(=O)N[C@@H]2C(=O)N[C@H](C(C)C)C(=O)N3CCC[C@H]3C(=O)N(C)CC(=O)N(C)[C@@H](C(C)C)C(=O)O[C@@H]2C)c(N)c1=O` (I: T[dV]P[Sar][NMeV] / II: T[dV]P[Sar][NMeV]; ester I:1-I:C, II:1-II:C; linker I:N-II:N via Actinocin(9to1)), 863 nM (active).
